Assay [1] can be described thus: qHTS assay for small molecules that induce genotoxicity in human embryonic kidney cells expressing luciferase-tagged ATAD5 (AID 651632). Note: nearly all actives have a fitted effect of over 15% in size. In a few lines:
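DMSO vehicle served as the control. HEK293T reporter cells, 16 hr at 37C, then 30 min Amplite at room temperature; ATAD5 induction is measured as luciferase activity.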

Assay [2] in a line: qHTS assay for small molecules that induce genotoxicity in human embryonic kidney cells expressing luciferase-tagged ATAD5 - cell viability (AID 651634; calls by dose curve; note: nearly all actives have a fitted effect of over 25% in size). The procedure, abridged: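 Here HEK293T cells with the ATAD5 luciferase reporter are incubated with test compounds for 15.5 hr, and cytotoxicity is then gauged by measuring protease activity in live cells using fluorescence.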

Assay [3] can be described thus: qHTS assay to test for compound auto fluorescence at 590 nm (red) in HepG2 cells (AID 720674). In a few lines:
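Red autofluorescence (Ex/Em 540/590 nm, Rose Bengal sodium equivalents) was measured in HepG2 cells, 2,000 per well in MEM plus 10% FBS, plated overnight at 37 C. Readings were taken 1 hr after adding 23 nL compound or DMSO, at 37 C and 5% CO2.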

Assay [4] is described as follows: qHTS assay to test for compound auto fluorescence at 460 nm (blue) in HEK293 cell free culture (AID 720681). In a few lines:
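Blue fluorescence (Ex 405/Em 460 nm, triamterene-equivalent) was read immediately after pin transfer of compound or DMSO into medium (DMEM, 10% FBS) without cells.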

A short description of assay [5]: qHTS assay to test for compound auto fluorescence at 535 nm (green) in HEK293 cell free culture (AID 720682). In a few lines:
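Measurement is a direct plate read of green fluorescence (485 nm in, 535 nm out) after compound addition to serum-supplemented DMEM lacking cells, with fluorescein used to express intensities.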

Assay [6] in a line: qHTS assay to test for compound auto fluorescence at 590 nm (red) in HEK293 cell free culture (AID 720683). In a few lines: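 Red-channel autofluorescence of compounds in culture medium (DMEM, 10% FBS), no cells, measured at 540/590 nm. Rose Bengal sodium is the reference fluorophore for equivalence.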
The nature of assay [7]: qHTS assay to test for compound auto fluorescence at 460 nm (blue) in HepG2 cell free culture (AID 720685). In a few lines:
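Cell-free plates of MEM plus 10% FBS received 23 nL compound or DMSO vehicle; blue-channel (405/460 nm) intensity scored against triamterene as reference fluorophore.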

A short description of assay [8]: qHTS assay to test for compound auto fluorescence at 535 nm (green) in HepG2 cell free culture (AID 720686).
Assay [9] is described as follows: qHTS assay to test for compound auto fluorescence at 460 nm (blue) in HepG2 cells (AID 720687). The procedure, abridged: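 Blue-channel autofluorescence (Ex/Em 405/460 nm, triamterene-equivalent) was measured after 1 hr compound exposure at 37 C, 5% CO2. Cells were HepG2, plated overnight at 37 C in MEM plus 10% FBS.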
Assay [10] in a line: qHTS assay to identify small molecule antagonists of the glucocorticoid receptor (GR) signaling pathway - cell viability counter screen (AID 720693). Note: nearly all actives have a fitted effect of over 55% in size.
Assay [11] in a line: qHTS assay to identify small molecule antagonists of the thyroid receptor (TR) signaling pathway (AID 743065). Note: series mostly up to about 70 µM; nearly all actives have a fitted effect of over 55% in size. The procedure, abridged:
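Antagonism measured as loss of luciferase signal in GH3 cells stably carrying a TRE-luciferase reporter, co-treated with compound and T3 (1 nM final) for 23.5 h at 37 C. Viability was read in the same well by CellTiter-Fluor.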

Assay [12] relates to thyroid hormone receptor (rat, GH3 cells). As to the kind of experiment: qHTS assay to identify small molecule agonists of the thyroid receptor (TR) signaling pathway (AID 743066; calls by dose curve; note: potency is the fitted concentration of half-maximal effect).
The nature of assay [13]: qHTS assay to identify small molecule antagonists of the estrogen receptor alpha (ER-alpha) signaling pathway - cell viability counter screen (AID 743074; calls by dose curve;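 note: HEK293 cells carrying ER-alpha-UAS-bla reporter stimulated with 17beta-estradiol; nearly all actives have a fitted effect of over 45% in size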).
In the next assay the target is Aromatase (Homo sapiens) (UniProt P11511). As to the kind of experiment: qHTS assay to identify aromatase inhibitors (AID 743083). Note: series mostly up to about 70 µM; nearly all actives have a fitted effect of over 55% in size.
A short description of assay [14]: qHTS assay to identify aromatase inhibitors - cell viability counter screen (AID 743084).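 Note: cells stimulated with testosterone during compound exposure; nearly all actives have a fitted effect of over 55% in size.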
For assay [15], the target named is Aryl hydrocarbon receptor (Homo sapiens) (UniProt P35869). As to the kind of experiment: qHTS assay to identify small molecule that activate the aryl hydrocarbon receptor (AhR) signaling pathway (AID 743085). Note: nearly all actives have a fitted effect of over 15% in size. Note: potency is the fitted concentration of half-maximal effect. In a few lines: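 24 h compound exposure, 37C, HepG2-derived HG2L7.5c1 cells with DRE-responsive luciferase. Readouts: fluorescence viability, then luminescence at room temperature after 30 min.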

A short description of assay [16]: qHTS assay to identify small molecule phospholipidosis (PLD) inducers (AID 1259344; active = well fitted curve in the direction sought with a large enough effect; an effect the other way counts as inactive or inconclusive). In a few lines: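 Accumulated phospholipid, stained red by LipidTOX during 24 h compound treatment of HepG2 cells at 37 C, is quantified from images as pit number and intensity, normalised per cell using Hoechst-stained nuclei.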
Assay [17] can be described thus: qHTS assay for small molecule disruptors of the mitochondrial membrane potential - cell viability (AID 720634; calls by dose curve;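 note: human HepG2 liver cancer cells; series mostly up to about 83 µM; nearly all actives have a fitted effect of over 20% in size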). The procedure, abridged:
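Viability of HepG2 cells is scored from ATP content by luminescence; cells are exposed to compound for 1 hr at 37 C and 5% CO2, then dosed with m-MPI dye before the CellTiter-Glo reagent.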

The nature of assay [18]: qHTS assay to test for compound auto fluorescence at 535 nm (green) in HepG2 cells (AID 720675).
The nature of assay [19]: qHTS assay to identify small molecule antagonists of the estrogen receptor alpha (ER-alpha) signaling pathway using the BG1 cell line - cell viability counter screen (AID 743081).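 Note: compound given together with 17beta-estradiol as the ER stimulus; series mostly up to about 70 µM; nearly all actives have a fitted effect of over 45% in size.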

Results filed as inconclusive are left out. Active and inactive are the calls of the source. Unless noted, calls come from the whole dose curve; as a rule, active = well fitted curve in the direction sought with a large enough effect in the repeat runs; inconclusive = weak or mixed curves; inactive = no such curve, though single readings can be large; an effect the other way counts as inactive or inconclusive.

Chain of Aromatase (Homo sapiens) (P11511 whole entry, looked up): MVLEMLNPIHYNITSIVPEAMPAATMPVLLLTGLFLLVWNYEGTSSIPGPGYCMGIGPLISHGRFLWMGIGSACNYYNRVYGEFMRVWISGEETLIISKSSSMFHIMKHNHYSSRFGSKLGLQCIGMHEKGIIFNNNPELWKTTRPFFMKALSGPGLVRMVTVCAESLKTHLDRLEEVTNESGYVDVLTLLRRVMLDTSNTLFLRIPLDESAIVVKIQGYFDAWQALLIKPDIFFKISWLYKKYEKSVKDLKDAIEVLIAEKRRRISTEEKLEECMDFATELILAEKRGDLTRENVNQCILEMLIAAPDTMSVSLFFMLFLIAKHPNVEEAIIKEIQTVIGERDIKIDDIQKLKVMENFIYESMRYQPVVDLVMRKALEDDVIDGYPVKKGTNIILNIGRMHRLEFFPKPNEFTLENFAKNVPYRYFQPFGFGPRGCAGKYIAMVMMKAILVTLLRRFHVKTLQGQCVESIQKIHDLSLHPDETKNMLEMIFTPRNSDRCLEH
Chain of Aryl hydrocarbon receptor (Homo sapiens) (P35869 whole entry, looked up): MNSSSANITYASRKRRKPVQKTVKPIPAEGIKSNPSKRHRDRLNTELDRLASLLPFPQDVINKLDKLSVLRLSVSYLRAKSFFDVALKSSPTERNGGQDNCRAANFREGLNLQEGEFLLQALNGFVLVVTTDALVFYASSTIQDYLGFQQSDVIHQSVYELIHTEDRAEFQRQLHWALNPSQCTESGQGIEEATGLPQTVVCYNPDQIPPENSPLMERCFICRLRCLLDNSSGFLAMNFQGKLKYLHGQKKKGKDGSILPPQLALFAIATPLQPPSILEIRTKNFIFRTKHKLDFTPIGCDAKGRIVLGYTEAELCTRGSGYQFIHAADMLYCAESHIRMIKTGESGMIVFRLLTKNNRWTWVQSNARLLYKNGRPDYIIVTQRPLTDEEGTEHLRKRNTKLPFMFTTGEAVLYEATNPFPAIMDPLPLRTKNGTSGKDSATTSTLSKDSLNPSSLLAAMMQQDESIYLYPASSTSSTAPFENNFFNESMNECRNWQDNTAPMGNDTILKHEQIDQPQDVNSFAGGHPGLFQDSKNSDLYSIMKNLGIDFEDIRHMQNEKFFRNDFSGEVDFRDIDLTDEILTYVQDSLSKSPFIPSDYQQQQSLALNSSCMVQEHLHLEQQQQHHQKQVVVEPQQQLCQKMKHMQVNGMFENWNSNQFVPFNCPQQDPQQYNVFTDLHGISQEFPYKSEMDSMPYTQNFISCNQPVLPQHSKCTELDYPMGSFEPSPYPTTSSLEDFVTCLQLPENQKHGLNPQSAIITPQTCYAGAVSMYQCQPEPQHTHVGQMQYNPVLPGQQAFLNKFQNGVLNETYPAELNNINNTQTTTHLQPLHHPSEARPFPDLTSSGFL

Consider `CCC(C)(S(=O)(=O)CC)S(=O)(=O)CC`, for which the Potency entry in [1], in [2], in [4], in assay [5], in assay [7] and in assay [8] was “inactive” throughout. The Potency entry (in assay [9]; in assay [10]; in [11]; in assay [12]; in assay [13]; with Aromatase (Homo sapiens)) was “inactive” throughout. In addition, the Potency entry in assay [14], in assay [15] and in [16] was “inactive” throughout. The compound was called inactive in assay [3] and in assay [6].
Turning to `O=S(=O)(O)c1cc(O)ccc1O`, the Potency result in assay [1], in [2], in [17], in [18], in [4] and in assay [5] was “inactive” in each case. The Potency entry in assay [7], in [9], in [10], in assay [11], in [12] and in assay [13] was “inactive” each time. In addition, the Potency entry in assay [19] and in [16] was “inactive” throughout. The compound was classed as inactive in [3] and in assay [6].
Take `C[C@@H](CO)NC(=O)[C@@H]1C=C2c3cccc4[nH]cc(c34)C[C@H]2N(C)C1`: the Potency result in assay [1], in [2], in assay [17], in assay [18], in assay [4] and in assay [5] was “inactive” throughout. Moreover, the Potency entry in [7], in [8], in assay [9], in assay [10], in [11] and in assay [12] was “inactive” in each case. For the same compound, the Potency entry (in [13]; in [19]; in the assay with Aromatase (Homo sapiens); in [14]; in assay [15]; in assay [16]) was “inactive” in each case. Also, the compound was called inactive in assay [3] and in assay [6].
With `COc1ccc(OC)c([C@@H](O)[C@H](C)N)c1`, the Potency result in assay [1], in assay [2], in assay [17], in [18], in assay [4] and in assay [5] was “inactive” in each case. Further, the Potency entry in [7], in assay [8], in assay [9], in assay [10], in [11] and in [13] was “inactive” each time. The Potency result (in [19]; in the assay with Aromatase (Homo sapiens); in [14]; in [15]; in assay [16]) was “inactive” in each case. Besides, the result in assay [3] and in assay [6] was inactive. For the same compound, the Potency in assay [12] was 29.8 µM (active).
`C[C@@H]([C@H](O)c1ccccc1)N(C)C`: the Potency entry in assay [1], in assay [2], in assay [17], in [18], in assay [4] and in assay [5] was “inactive” in each case. Further, the Potency result in assay [7], in [8], in [9], in assay [10], in [11] and in assay [12] was “inactive” throughout. For the same compound, the Potency entry (in assay [13]; in assay [19]; in the assay with Aromatase (Homo sapiens); in assay [14]; in assay [15]; in assay [16]) was “inactive” throughout. Further, the call in assay [3] and in assay [6] was inactive.
Consider `Cc1ccccc1-n1c(CF)nc2ccc(N)cc2c1=O`, for which the Potency entry in assay [1], in assay [2], in [17], in assay [4], in assay [5] and in [7] was “inactive” throughout. Further, the Potency entry in [8], in assay [9], in assay [10], in assay [11], in assay [12] and in assay [13] was “inactive” in each case. Also, the Potency entry (in assay [19]; in the assay with Aromatase (Homo sapiens); in [14]; in assay [16]) was “inactive” throughout. For the same compound, the compound was classed as inactive in assay [3] and in assay [6]. For the same compound, in [15], the Potency was 29.8 µM (active).
Consider `CCOc1ccc2c3c1O[C@H]1[C@@H](O)C=C[C@H]4[C@@H](C2)N(C)CC[C@@]341`, for which the Potency result in [1], in assay [2], in assay [17], in assay [18], in assay [4] and in assay [5] was “inactive” each time. Also, the Potency result in [7], in [8], in [9], in [10], in assay [12] and in [13] was “inactive” throughout. Also, the Potency entry (in [19]; with Aromatase (Homo sapiens); in assay [14]; in assay [16]) was “inactive” throughout. Besides, the result in assay [3] and in assay [6] was inactive.
With `C[C@]12C=CC(=O)C=C1CC[C@@H]1[C@@H]2CC[C@]2(C)OC(=O)CC[C@@H]12`, the Potency entry in [1], in assay [2], in [17], in [18], in [4] and in [5] was “inactive” each time. Also, the Potency entry in assay [7], in assay [8], in [9], in [10], in assay [11] and in assay [12] was “inactive” each time. Besides, the Potency entry (in [13]; in assay [19]; with Aromatase (Homo sapiens); in assay [14]; in [15]; in [16]) was “inactive” in each case. Also, the outcome in assay [3] and in assay [6] was inactive.
Consider `C[C@]12CC[C@H](OS(=O)(=O)O)CC1=CC[C@@H]1[C@@H]2CC[C@]2(C)C(=O)CC[C@@H]12`, for which the Potency result in assay [1], in [2], in [17], in [18], in assay [4] and in assay [5] was “inactive” each time. The Potency entry in [7], in assay [8], in assay [9], in assay [10], in assay [12] and in [13] was “inactive” in each case. The Potency entry (in assay [19]; with Aromatase (Homo sapiens); in assay [14]; in assay [15]; in assay [16]) was “inactive” in each case. Further, the result in [3] and in assay [6] was inactive.
For `[2H]C([2H])([2H])[C@H](N)Cc1ccccc1`, the Potency result in assay [1], in assay [2], in assay [17], in [18], in assay [4] and in assay [5] was “inactive” in each case. Also, the Potency result in assay [7], in assay [8], in assay [9], in [10], in assay [11] and in [12] was “inactive” in each case. In addition, the Potency entry (in [13]; in assay [19]; with Aromatase (Homo sapiens); in assay [14]; in [15]; in assay [16]) was “inactive” throughout. The compound was classed as inactive in [3] and in assay [6].
For the compound `COc1ccc2c3c1O[C@H]1[C@@H](O)C=C[C@H]4[C@@H](C2)NCC[C@@]341`, the Potency entry in assay [1], in [2], in [17], in [18], in assay [4] and in assay [5] was “inactive” throughout. The Potency entry in assay [7], in [8], in assay [9], in assay [10], in assay [11] and in assay [12] was “inactive” throughout. The Potency result (in assay [13]; in assay [19]; with Aromatase (Homo sapiens); in [14]; in assay [15]; in assay [16]) was “inactive” each time. Further, the compound was called inactive in assay [3] and in assay [6].
As to `CC(=O)OC1CN2CCC1CC2` (stereo not drawn), the Potency result in assay [1], in assay [2], in assay [17], in assay [18], in assay [4] and in assay [5] was “inactive” in each case. Further, the Potency result in assay [7], in assay [9], in assay [10], in assay [11], in assay [12] and in [13] was “inactive” in each case. For the same compound, the Potency result (in [19]; with Aromatase (Homo sapiens); in [14]; in assay [15]; in [16]) was “inactive” each time. Moreover, the outcome in [3] and in [6] was inactive.
As for `CC(Cc1ccccc1)NC=O` (stereo not drawn), the Potency result in assay [1], in [2], in assay [17], in assay [18], in assay [4] and in assay [5] was “inactive” in each case. The Potency entry in assay [7], in [8], in [9], in assay [10], in [11] and in assay [12] was “inactive” each time. For the same compound, the Potency result (in assay [13]; in assay [19]; with Aromatase (Homo sapiens); in assay [14]; in assay [15]; in assay [16]) was “inactive” each time. Moreover, the compound was called inactive in assay [3] and in assay [6].
